Source: PubChem BioAssay AID488807 (Broad Institute, 2010)
Entries with a potency or affinity are not part of this list. Records with an inconclusive call do not appear. Unmarked numbers belong to inactive results. Active and inactive are the calls of the source. No rule for the calls is given here.

Experiment: growth inhibition of resistant C. albicans, dose response, CaCi-8, fluconazole, Alamar Blue, dry powder (AID 488807)
Settings: C. albicans CaCi-8 + fluconazole, 48 h; series mostly up to 26 µM

SMILES	outcome	activity change, negative = inhibition
c1ccc(-c2n[nH]c3ccccc23)cc1	inactive	–
COc1ccc2c(c1)c1nc3n(c(=O)c1n2CC(=O)N1CCC(C)CC1)CCS3	–	13% [at 2.6 µM]
O=C(Cn1nc(-c2ccccc2)c2cc(Cl)ccc21)N1CCOCC1	inactive	–
COC(=O)Cn1nc(C)c2ccccc21	inactive	–
O=C(Cn1nc(-c2ccccc2)c2ccccc21)NCc1ccc(Cl)cc1	inactive	–
O=C(O)c1nn(Cc2ccc(Cl)cc2)c2ccccc12	inactive	–
CCOC(=O)c1c2ccccc2nn1Cc1ccc(Cl)cc1	inactive	–
COc1ccc2c(c1)c1nc3n(c(=O)c1n2CC(=O)N1CCC(Cc2ccccc2)CC1)CCS3	inactive	–
O=C(Cn1c2ccccc2c2nc3n(c(=O)c21)CCS3)NCCc1ccc(Cl)cc1	inactive	–
Cc1nn(S(C)(=O)=O)c2ccccc12	inactive	–
CCCNC(=O)Cn1nc(-c2ccccc2)c2cc(Cl)ccc21	inactive	–
CCCNC(=O)Cn1nc(-c2ccccc2)c2ccccc21	inactive	–
O=C(Cn1nc(C(=O)N2CCCCC2)c2ccccc21)N1CCOCC1	inactive	–
O=C(Cn1c2ccccc2c2nc3n(c(=O)c21)CCCS3)c1ccc(F)cc1	inactive	–
CCOC(=O)c1nn(Cc2ccc(Cl)cc2)c2ccccc12	inactive	–
O=C(Cn1nc(-c2ccccc2)c2ccccc21)N1CCc2ccccc2C1	inactive	–
O=C(c1ccc(Cl)cc1)N1CCN(c2cc(C(F)(F)F)nc3ccccc23)CC1	inactive	–
COc1ccc(OC)c2c(C)cc(N3CCN(C(=O)c4ccc(Cl)cc4)CC3)nc12	inactive	–
O=S(=O)(c1ccc(Cl)cc1)N1CCN(c2ccnc3cc(Cl)ccc23)CC1	inactive	–
